# Sampled rows, rich in hits. Any-hit rate of the full collection: about 10%.
# HP1b binding inh = HP1-beta chromodomain-methylated histone interaction inhibition; AlphaScreen HP1-beta / biotin-H3K9me3 peptide binding; actives 0.56% (n = 390,000); Potency, µM (titrated, usually from 114 µM), for inactives: top-dose activity change, negative = inhibition, hits mostly inhibitors; P83916; AID 540317; also: potency is read from the fitted curve at half-maximal effect; nearly all actives have a fitted effect of over 70% in size
#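 Compound inhibition of the preformed complex between 50 nM HP1-beta and 50 nM biotinylated H3K9me3 peptide was read by AlphaScreen. Buffer was PBS pH 7.4 with 0.01% Tween-20. Incubations ran 30 min at room temperature, with 10 ug/mL donor/acceptor beads.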
# Six1-Eya2 inh = inhibitors of human Six1/Eya2 interaction. Q15475+O00167. AlphaScreen GST-Six1/His-Eya2 binding, biochemical; stronger effect = lower value. activity change, % (no concentration beside the values). actives 0.56% (n = 360,000); in the data active = activity change below about -65%; inconclusive = mostly about -30% to -63%; also: % is scaled to controls: 0 for no effect and ±100 for the full control effect
# Target sequence (O00167 whole entry, looked up): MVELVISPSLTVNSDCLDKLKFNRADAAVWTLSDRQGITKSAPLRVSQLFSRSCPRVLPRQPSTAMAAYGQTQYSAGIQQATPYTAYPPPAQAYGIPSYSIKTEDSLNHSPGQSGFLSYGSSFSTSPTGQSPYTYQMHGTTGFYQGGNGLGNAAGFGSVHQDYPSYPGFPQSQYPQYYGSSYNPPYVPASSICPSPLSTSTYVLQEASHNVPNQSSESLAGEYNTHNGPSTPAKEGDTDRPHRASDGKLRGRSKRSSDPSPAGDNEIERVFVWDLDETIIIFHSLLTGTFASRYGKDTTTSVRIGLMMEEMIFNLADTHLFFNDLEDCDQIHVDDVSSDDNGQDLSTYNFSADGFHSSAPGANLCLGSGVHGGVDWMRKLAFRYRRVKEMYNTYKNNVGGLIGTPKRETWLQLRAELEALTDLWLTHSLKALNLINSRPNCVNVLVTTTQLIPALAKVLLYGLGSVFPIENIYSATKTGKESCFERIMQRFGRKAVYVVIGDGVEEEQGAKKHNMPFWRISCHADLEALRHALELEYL
# Target sequence (Q15475 whole entry, looked up): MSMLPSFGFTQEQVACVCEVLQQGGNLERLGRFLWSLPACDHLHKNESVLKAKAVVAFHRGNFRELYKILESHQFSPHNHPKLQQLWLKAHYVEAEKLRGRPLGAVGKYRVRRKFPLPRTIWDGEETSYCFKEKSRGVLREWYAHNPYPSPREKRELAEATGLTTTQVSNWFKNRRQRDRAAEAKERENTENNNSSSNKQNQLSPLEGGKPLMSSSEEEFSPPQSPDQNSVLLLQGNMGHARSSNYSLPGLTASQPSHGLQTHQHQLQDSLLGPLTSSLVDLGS
#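 GST-Six1 + His-Eya2 (5X stock: 250/500 nM); Tris pH 8.0, 300 mM NaCl, 0.05% BSA, 0.02% Tween 20; GSH donor/Ni acceptor beads; 1 h 37 °C dark; AlphaScreen readout.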
# CtBP-E1A blk = blocks the CtBP interaction with E1A | AlphaScreen GST-E1A/His-CtBP binding, 1536-well; stronger effect = lower value | actives 0.49% (n = 340,000) | activity change, % (concentration not given with the values); in the data active = activity change below about -65%; inconclusive = mostly about -30% to -63%; also: % is scaled to controls: 0 for no effect and ±100 for the full control effect
#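 Protein mix (5X: 125 nM each GST-E1A, His-CtBP) was incubated with pinned compound 2 h at 37 deg C in dark, in 50 mM Tris pH 8.0 buffer with 300 mM NaCl. Glutathione donor and nickel acceptor beads followed; AlphaScreen signal read after 1 h.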
# JMJD2A Tudor = JMJD2A Tudor domain (human) inhibition | Potency, µM (doses to about 114 µM), inactives show at the top dose activity change, negative = inhibition, hits mostly inhibitors | AlphaScreen JMJD2A-Tudor / H3K4me3 peptide binding | actives 4.4% (n = 390,000) | O75164 | AID 504339; also: potency is read from the fitted curve at half-maximal effect; % is scaled to controls: 0 for no effect and ±100 for the full control effect; nearly all actives have a fitted effect of over 50% in size
# G9a inh = blocks human histone lysine methyltransferase G9a. Q96KQ7. actives 8.8% (n = 350,000). Potency, µM (titrated, usually from 102 µM), without a hit: at the highest dose activity, negative = inhibition, actives largely listed as inhibitors. G9a H3K9 monomethylation, AlphaScreen, 2 h; also: potency is read from the fitted curve at half-maximal effect; % is scaled to controls: 0 for no effect and ±100 for the full control effect; nearly all actives have a fitted effect of over 75% in size
#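 G9a (20 nM) was preincubated 15 min with compound, then reacted 2 h at room temperature with 500 nM biotin-H3K9 peptide and 20 µM SAM. Monomethyl-H3K9 detected by AlphaScreen using anti-H3K9me1 antibody.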
# BAZ2B inh = inhibitors of human BAZ2B bromodomain; Q9UIF8; AlphaScreen BAZ2B-H3K14Ac peptide displacement; Potency, µM (doses to about 114 µM), for inactives: at the top dose activity change, negative = inhibition, actives largely listed as inhibitors; actives 4.4% (n = 360,000); AID 504333; also: potency is read from the fitted curve at half-maximal effect; % is scaled to controls: 0 for no effect and ±100 for the full control effect; nearly all actives have a fitted effect of over 60% in size
#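 AlphaScreen luminescence quantifies BAZ2B engagement of H3K14Ac peptide; the protein and biotinylated peptide are both at 50 nM final, buffer PBS pH 7.4 with 0.01% Tween-20, all steps at room temperature.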
# An asterisk follows results filed as active; ? = inconclusive; / = no result given; [ ] = dose if it differs, or a comment. Unless noted, calls follow the shape of the dose curve; as a rule, active = well fitted inhibition curve with a large enough effect; inconclusive = small, poorly fitted or top-dose-only effect; inactive = no such curve, though single readings can be large or run the other way.
SMILES,HP1b binding inh,Six1-Eya2 inh,CtBP-E1A blk,JMJD2A Tudor,G9a inh,BAZ2B inh
Nc1sc(-c2ccccc2)cc1C(=O)O,/,/,/,/,-45%,?
O=C(NCCCO)Nc1ccc2nc(-c3ccco3)c(-c3ccco3)nc2c1,/,/,/,/,1.8µM*,3.5µM*
CCOC(=O)C1=C(C)OC(N)=C(C#N)C1c1cc(SCC)oc1C (stereo not drawn),21%,-3,-1,-18%,45µM*,?
C/C=C/c1ccc(OCC(O)CNCCc2ccc(OC)cc2)c(OC)c1 (stereo not drawn),?,-6,-18,20µM*,7.9µM*,56µM*
CCCC(=O)Nc1ccc(C(=O)NNC(=S)NC(=O)c2ccc(Br)o2)cc1,?,-13,/,-4%[11.4 µM],40µM*,5%
CCNC(=O)CSc1nnc(-c2ccccc2)n1-c1ccc(OCC)cc1,26%,2,7,-1%,50µM*,?
COc1cc(/C(C)=N/Nc2ccc(C(=O)O)cc2)cc(OC)c1OC,20%,-2,6,-13%,?,1%
CC(=O)c1cc(NC(=O)c2ccc(C)cc2)c(=O)oc1/C=C/N(C)C,19%,10,19,-20%,-40%[12.7 µM],1%
Cn1c(=O)c2c(nc(CN3CCN(c4ccccc4F)CC3)n2Cc2ccccc2F)n(C)c1=O,23%,/,/,-14%,2%[59 µM],/
Cc1ccc2c(c1)N(C(=O)NCc1ccccc1)CCO2,35%,/,/,-6%,-14%[59 µM],3%
COc1ccc(/C=C/C(=O)Nc2ccc(N3CCOCC3)cc2)cc1,24%,10,18,-10%,-46%,-1%
COc1ccc(N2CC(NC(=O)COc3ccccc3)CC2=O)cc1OC (stereo not drawn),33%,/,/,8%,-2%[59 µM],-2%
NCCCC[C@@H]1NC(=O)c2cc([N+](=O)[O-])cc(I)c2SC[C@@H](C(=O)NCC(N)=O)NC(=O)CNC1=O,50%,12,0,-22%,32µM*,-9%
O=C(NCCCc1ccccc1)c1cnc2n(c1=O)CCS2,32%,-1,-11,-8%,-10%[12.7 µM],16%
COC(=O)c1ccc(NC(=O)C(c2ccccc2)N2Cc3ccccc3C2=O)cc1 (stereo not drawn),-3%,/,/,-31%,-29%[59 µM],?
COc1ccc(O[C@H]2C=C[C@@H](c3ccccc3)O[C@@H]2COC(=O)CC/C(C)=N/OC[C@@H](O)[C@H]2O[C@@H]3OC(C)(C)O[C@@H]3[C@H]2O)cc1,/,/,/,/,79µM*,?
COc1ccc(NC2=Nc3cccc4cccc2c34)cc1,?,?,-25,45µM*,?,35µM*
O=C(O)/C(=C\c1cccc(F)c1)c1ccc(S(=O)(=O)N2CCCCC2)s1,1%,-3,-6,?,56µM*,?
Cc1nccn1CC(O)COC1CCCCC1 (stereo not drawn),?,1,4,18µM*,?,32µM*
CCOc1ccc(NC(=O)c2c(NCc3cccs3)sc3c2CCCCC3)cc1,-5%,/,/,?,8.9µM*,?
Cc1ccc(NC(=O)C(=O)NCC(c2cccnc2)N2CCN(C)CC2)cc1C (stereo not drawn),23%,/,/,-12%,-22%[59 µM],-16%
CNC(=O)c1c(NC(=O)c2nc3ccccc3s2)sc2c1CCC2,/,/,/,/,40µM*,-10%
CCOc1ccc(OCC)c(NC(=O)CCc2nc3cccnc3n2-c2ccccc2)c1,18%,/,/,?,?,-32%
O=C(N/N=C/c1cccn1-c1ccc([N+](=O)[O-])cc1)C(O)c1ccccc1 (stereo not drawn),-14%,-18,-21,?,45µM*,?
COc1ccc(N(Cc2nnc3n2CCCCC3)C(=O)Nc2cccc(C)c2)cc1Cl,24%[57 µM],/,/,-7%,11%[59 µM],-1%
SMILES,HP1b binding inh,Six1-Eya2 inh,CtBP-E1A blk,JMJD2A Tudor,G9a inh,BAZ2B inh
COc1cccc(NS(=O)(=O)c2ccc3c(c2)n(C)c(=O)n3C)c1,41%,/,/,-3%,-1%[59 µM],?
CCOC(=O)c1ccccc1NC(=O)Cn1c(=O)n(-c2ccc(CC)cc2)c(=O)c2c(C)c(C(=O)N(C)C)sc21,17%,/,/,-17%,-13%[59 µM],-9%
Cc1cccc(N2C(=O)CC(N3CCN(Cc4ccc(Cl)cc4)CC3)C2=O)c1 (stereo not drawn),44%,4,5,-12%,40µM*,-16%
CCN(CC)C(=O)C1CCN(C(=O)c2cnn(-c3ccccc3)c2-n2cccc2)CC1,25%,/,/,-14%,5%[59 µM],3%
CC(C)(C)c1cc(-c2csc(Nc3ccccc3)[n+]2Cc2ccc(C(=O)O)cc2)cc(C(C)(C)C)c1O,45µM*,-15,-12,40µM*,40µM*,40µM*
Oc1cc(-n2cccn2)c(O)cc1-n1cccn1,2.8µM*,-14,/,0.79µM*,0.71µM*,32µM*
COc1ccc(CCNC(=O)C(=O)NCC(c2cccs2)S(=O)(=O)c2cccs2)cc1 (stereo not drawn),43%,/,/,0%,4%[59 µM],4%
CCNc1ncc2nc(-c3ccc(Cl)cc3)c(=O)n(C[C@H]3CCCO3)c2n1,/,/,/,/,9%[0.501 µM],/
CCCn1nnc(NC(=S)NC(=O)c2ccc(-c3ccc(Br)cc3)o2)n1,17%,2,-3,-29%,?,-13%
COc1ccc(CN(CCCN2CCOCC2)C(=O)Nc2ccccc2)cc1OC,13%,0,8,-25%,17%,-3%
COc1ccc(-c2cc3ccc(O)c(CN4CCC(C)CC4)c3oc2=O)cc1,48%[57 µM],/,/,?,56%[59 µM],45%
O=C(CNC(=O)c1ccc(F)cc1)N/N=C/c1cc(Br)ccc1OCc1ccccc1,26%,-6,/,-30%,18%[59 µM],4%
COc1ccc(NC(=O)C2CC(=O)N(c3ccc(C)cc3)C2)cc1S(=O)(=O)N1CCCCC1 (stereo not drawn),/,6,-4,/,/,/
Cc1cccc(N2C(=O)CS(=O)(=O)C23C(=O)N(C)c2ccccc23)c1 (stereo not drawn),30%,/,/,-10%,-24%[59 µM],8%[57.1 µM]
COc1ccc(NC(=O)C2CCN(S(=O)(=O)c3ccc4c(c3)CCCC(=O)N4)CC2)cc1OC,34%,/,/,-2%,1%[59 µM],7%[57.1 µM]
O=[N+]([O-])c1ccc(/C([O-])=C(/C(=S)NCc2ccco2)[n+]2ccccc2)cc1,-5%,-1,3,-33%,35µM*,?
CN1CCCN(C2C3CC4CC(C3)CC2C4)CC1 (stereo not drawn),?,-1,-7,1µM*,10µM*,?
COc1cc(Cl)cc(NC(=O)CCN2CCN(C)CC2)c1,24%,7,1,-16%,50µM*,-6%
CCCSc1nc(-c2ccccc2)[nH]c1S(=O)(=O)c1ccc(C)cc1,40%,/,/,-30%,13µM*,-38%
CC(CCc1ccccc1)NC(=O)CN1CCSc2ccccc21 (stereo not drawn),79µM*,-13,-25,56µM*,32µM*,?
CCOC(=O)c1c(-c2ccccc2)csc1NC(=O)c1cc(-c2ccc(Cl)cc2)on1,-5%,/,/,0%,18µM*,4%
